The list is not random: actives were taken first. Their share in the collection is about 6.9%.
BAZ2B inh – qHTS Assay for Inhibitors of BAZ2B. Bromodomain adjacent to zinc finger domain protein 2B (Homo sapiens), Q9UIF8. AlphaScreen BAZ2B-H3K14Ac peptide displacement. Potency, µM (highest dose often 114 µM), for inactives: at the top dose activity change, negative = inhibition, hits mostly inhibitors. 360,000 compounds, 4.4% hits. AID 504333, 2011; note: % is set by controls: 0 for no effect and ±100 for the full control effect; nearly all actives have a fitted effect of over 60% in size
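Inhibition is scored as reduced AlphaScreen emission. The BAZ2B/b-H3(5-23)K14Ac complex (50 nM each) in PBS pH 7.4, 0.01% Tween-20 meets compound (up to 110 uM) for 30 min at RT before bead addition.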
PLK1 PBD block – qHTS for Inhibitors of PLK1-PDB (polo-like kinase 1 - polo-box domain): Primary Screen. AID 720504, 2013. Potency, µM, inactives show max response, negative = inhibition, actives largely listed as inhibitors. Plk1 PBD binding of FITC phosphopeptide, fluorescence polarization. 360,000 compounds, 2.8% hits; note: series mostly up to about 57 µM; % is set by controls: 0 for no effect and ±100 for the full control effect; nearly all actives have a fitted effect of over 65% in size
VDR inhibitor – Inhibitors of the vitamin D receptor (VDR): qHTS | Vitamin D3 receptor (Homo sapiens), P11473 | VDR-SRC2-3 peptide fluorescence polarization, 2 h | Potency, µM, inactives show max response, negative = inhibition, hits mostly inhibitors | 400,000 compounds, 0.93% hits; note: % is set by controls: 0 for no effect and ±100 for the full control effect
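VDR–SRC2-3 interaction, FP format. Cmpds 23 nl via pintool, brief spin, 2 h ambient incubation.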
HP1b binding inh – HTS for Inhibitors of HP1-beta Chromodomain Interactions with Methylated Histone Tails | Chromobox protein homolog 1 (Homo sapiens), P83916 | AlphaScreen HP1-beta / biotin-H3K9me3 peptide binding | Potency, µM (doses to about 114 µM), for the others: top-dose activity change, negative = inhibition, hits mostly inhibitors | 390,000 compounds, 0.56% hits; note: nearly all actives have a fitted effect of over 70% in size
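Compound inhibition of the preformed complex between 50 nM HP1-beta and 50 nM biotinylated H3K9me3 peptide was read by AlphaScreen. Buffer was PBS pH 7.4 with 0.01% Tween-20. Incubations ran 30 min at room temperature, with 10 ug/mL donor/acceptor beads.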
JMJD2A Tudor – qHTS Assay for Inhibitors of JMJD2A-Tudor Domain | Potency, µM (highest dose often 114 µM), for inactives: at the top dose activity change, negative = inhibition, hits mostly inhibitors | AlphaScreen JMJD2A-Tudor / H3K4me3 peptide binding | Lysine-specific demethylase 4A (Homo sapiens), O75164 | 390,000 compounds, 4.4% hits; note: % is set by controls: 0 for no effect and ±100 for the full control effect; nearly all actives have a fitted effect of over 50% in size
L3MBTL1 block – qHTS Assay for the Inhibitors of L3MBTL1; AID 485360, 2010; Lethal(3)malignant brain tumor-like protein 1 (Homo sapiens), Q9Y468; Potency, µM (highest dose often 57.1 µM), without a hit: at the highest dose activity, negative = inhibition, most hits filed as inhibitors; AlphaScreen L3MBTL1–H3K9me1 peptide binding; 230,000 compounds, 0.66% hits; note: % is set by controls: 0 for no effect and ±100 for the full control effect; nearly all actives have a fitted effect of over 60% in size
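AlphaScreen assay: L3MBTL1 (50 nM final) was preincubated 30 min at room temperature with biotinylated H3(1-15)K9me1 peptide (75 nM final), then 30 min with library compounds; streptavidin donor and nickel chelate acceptor beads (10 ug/mL final) added, 30 min dark.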
VDR inh confirm – qHTS for Inhibitors of the vitamin D receptor (VDR): Hit Validation in Primary Screen. 840 compounds, 89% hits. shares compounds with VDR inhibitor. Potency, µM, most hits filed as inhibitors. VDR-coactivator inhibition assay, qHTS confirmation. AID 602199, 2012
VDR FP fluor – qHTS for Inhibitors of the vitamin D receptor (VDR): Hit Validation using a Fluorescein Assay | VDR-coactivator binding, fluorescein fluorescence polarization | shares compounds with VDR inhibitor | 840 compounds, 48% hits | AID 602200, 2012 | Potency, µM (highest dose often 57.1 µM), without a hit: top-dose activity change, negative = inhibition, actives largely listed as inhibitors
VDR bla reporter – qHTS for Inhibitors of the vitamin D receptor (VDR): Hit Validation using a Beta-Lactamase Assay; shares compounds with VDR inhibitor; VDR beta-lactamase reporter cells, FRET ratio; cells co-treated with VDR agonist LG190178; Potency, µM (series often up to 46.1 µM), without a hit: at the highest dose activity change, negative = inhibition, actives largely listed as inhibitors; 840 compounds, 23% hits; note: % is set by controls: 0 for no effect and ±100 for the full control effect
VDR viability – qHTS for Inhibitors of the vitamin D receptor (VDR): Hit Validation using a Cytotoxicity Assay; cytotoxicity counter-screen, cell viability, qHTS; shares compounds with VDR inhibitor; Potency, µM (series often up to 48.3 µM), for the others: at the highest dose activity change, negative = cytotoxicity, hits mostly cytotoxic; 840 compounds, 18% hits;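 note: plate controls were DMSO for no effect and high-concentration cycloheximide for full effect; nearly all actives have a fitted effect of over 75% in size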
* = called active by the depositor; ? = inconclusive; nt = no result shown. Calls come from the whole dose curve; as a rule, active = well fitted curve in the direction sought with a large enough effect; inconclusive = small, poorly fitted or top-dose-only effect, or another doubt; inactive = no such curve, though single readings can be large; an effect the other way counts as inactive or inconclusive. Potency is the fitted concentration of half-maximal effect.

SMILES	BAZ2B inh	PLK1 PBD block	VDR inhibitor	HP1b binding inh	JMJD2A Tudor	L3MBTL1 block	VDR inh confirm	VDR FP fluor	VDR bla reporter	VDR viability
N=C1/C(=C\c2ccc(OC(=O)c3ccc(F)cc3)cc2)C(=O)N=C2SC(N3CCCC3)=NN12	-37%	?	?	42%	-22%	?	nt	nt	nt	nt
CN(C)C1(CNC(=O)Nc2ccccc2)CCCCC1	5%	3%	-8%	16%	0%	nt	nt	nt	nt	nt
C#CCOCCOCCOCCNc1nc(N2CCN(C(=O)[C@H](CCCCN)n3cc(CC(C)O)nn3)CC2)nc(N2CCN(C(=O)[C@H](Cc3ccc(O)cc3)n3cc(CCO)nn3)CC2)n1 (stereo partly drawn)	nt	-6%	-29%	14%	-22%	nt	nt	nt	nt	nt
NC(=O)C1=C[C@@H](C2CCCCC2)C[C@@H](OCCCCO)O1	-4%	-3%	0%	40%	3%	10%	nt	nt	nt	nt
CCOc1ccc(C(=O)CC(C(=O)O)N2CCCCC2)cc1 (stereo not drawn)	3%	?	40µM*	27%	-9%	1%	24*	?	11%	-1%
O=C(/C=C/c1ccccc1F)c1cccc([N+](=O)[O-])c1	?	?	13µM*	-2%	?	-1%	2.5*	1.6µM*	26µM*	0%
Cc1ccnc(SCC(=O)n2c3c(c4ccccc42)CC(C)CC3)n1 (stereo not drawn)	-7%	0%	0%	23%	-11%	0%	nt	nt	nt	nt
COc1ccc(N2C(=O)C(Cl)=C(Oc3cccc(OC)c3)C2=O)cc1	45µM*	1.9µM*	28µM*	?	?	-9%	3.2*	2.8µM*	5.8µM*	12µM*
COc1ccc(C(=O)N2CCCC(N3CCN(c4ccccc4OC)CC3)C2)c(OC)n1 (stereo not drawn)	-6%	5%	0%	22%	-2%	nt	nt	nt	nt	nt
Cc1cc(C)n(Cc2cccc(C(=O)N/N=C/c3ccncc3)c2)n1	-2%	-4%	5%	44%	-8%	nt	nt	nt	nt	nt
CSc1ncccc1C(=O)N1CCN(S(=O)(=O)c2cc(C)ccc2C)CC1	-15%	-1%	7%	34%	-5%	nt	nt	nt	nt	nt
O=C(NCc1ccccc1)c1nc(S(=O)(=O)Cc2ccc(F)cc2)ncc1Cl	-12%	nt	32µM*	48%	-14%	nt	3.2*	7.9µM*	21µM*	19µM*
COc1cc(Cl)c(NC2=CC(=O)C(=O)c3ccccc32)c(OC)c1	?	-3%	6%	?	?	?	nt	nt	nt	nt
